Results taken from PubChem BioAssay AID1159580 (chemical genetic matrix, 2015).
The campaign covered roughly 5,500 compounds. About 2,000 (36%) were called active. Inconclusive results (about 18%) are left out. Cut-off read from the data, not from the text of the source: active = normalized growth mostly below about 0.91 (no sharp cut-off); inconclusive = no clear call, values can overlap the other calls; inactive = mostly above about 0.92. The list shows a part of the results.

Assay: chemical genetic growth profiling, strain panel (AID 1159580);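 note: tested at 20 µM; growth read once vehicle control cultures reached saturation at 30 °C; 1 = growth at the plate median or of vehicle wells; lower values mean less growth of the strain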
Conditions: S. cerevisiae deletion strains, growth OD
[1] = locus YHR030C, strain SLT2, active compounds read low
[2] = locus YHR079C, strain IRE1, active compounds read low
[3] = locus YJL095W, strain BCK1, active compounds read low
[4] = locus YJR066W, strain TOR1, active compounds read low
[5] = locus YLR113W, strain HOG1, active compounds read low
[6] = locus YNL183C, strain NPR1, active compounds read low
[7] = locus YOR231W, strain MKK1, active compounds read low
[8] = locus YPL256C, strain CLN2, active compounds read low

Measured: normalized growth

CC(=O)OCC(=O)[C@@]1(O)CCC2C3CCC4=CC(=O)C=C[C@]4(C)[C@@]3(F)[C@@H](O)C[C@@]21C (stereo partly drawn)
inactive: [1] 1.07 | [2] 1.07 | [3] 1.01 | [4] 1 | [5] 0.999 | [6] 0.993 | [7] 1.05 | [8] 1.06

O=C(/C=C/C(=O)Oc1ccccc1C(=O)O)Oc1ccccc1C(=O)O
inactive: locus YAL021C, strain ccr4, active compounds read low 0.961 | locus YAL026C, strain drs2, active compounds read low 0.988 | locus YAL030W, strain snc1, active compounds read low 0.992 | locus YBL061C, strain skt5, active compounds read low 0.983 | locus YBR009C, strain hhf1, active compounds read low 0.991 | locus YBR023C, strain chs3, active compounds read low 0.994 | locus YBR171W, strain sec66, active compounds read low 0.962 | locus YBR231C, strain swc5, active compounds read low 0.984 | locus YBR279W, strain paf1, active compounds read low 0.978 | locus YCL011C, strain gbp2, active compounds read low 0.989 | locus YCL016C, strain dcc1, active compounds read low 0.971 | locus YCL061C, strain MRC1, active compounds read low 0.995 | locus YCL069W, strain vba3, active compounds read low 0.99 | locus YCR088W, strain abp1, active compounds read low 0.987 | locus YDL005C, strain med2, active compounds read low 0.976 | locus YDL040C, strain nat1, active compounds read low 0.992 | locus YDR001C, strain nth1, active compounds read low 0.972 | locus YDR069C, strain doa4, active compounds read low 0.98 | locus YDR137W, strain rgp1, active compounds read low 0.969 | locus YDR159W, strain sac3, active compounds read low 0.971 | locus YDR195W, strain ref2 0.976 | locus YDR297W, strain sur2, active compounds read low 0.987 | locus YDR334W, strain swr1, active compounds read low 0.99 | locus YDR335W, strain msn5, active compounds read low 0.986 | locus YDR392W, strain spt3, active compounds read low 0.995 | locus YEL003W, strain gim4, active compounds read low 0.995 | locus YEL037C, strain rad23, active compounds read low 0.998 | locus YEL061C, strain CIN8 (second series), active compounds read low 0.981 | locus YER015W, strain faa2, active compounds read low 0.992 | locus YER016W, strain bim1, active compounds read low 0.971 | locus YER111C, strain swi4, active compounds read low 0.975 | locus YER155C, strain BEM2 (second series), active compounds read low 0.998 | locus YFR010W, strain ubp6, active compounds read low 0.991 | locus YGL167C, strain pmr1, active compounds read low 0.976 | locus YGL173C, strain kem1, active compounds read low 1 | locus YGL227W, strain vid30, active compounds read low 0.962 | locus YGL240W, strain doc1, active compounds read low 0.984 | locus YGL253W, strain hxk2, active compounds read low 0.995 | locus YHR013C, strain ard1, active compounds read low 0.984 | locus YHR027C, strain rpn1, active compounds read low 0.979 | [1] 1.01 | [2] 1.02 | locus YHR142W, strain chs7, active compounds read low 0.974 | locus YJL092W, strain hpr5, active compounds read low 0.989 | locus YJL095W, strain BCK1 (second series), active compounds read low 0.992 | [3] 1.02 | locus YJL115W, strain asf1, active compounds read low 0.968 | locus YJL129C, strain trk1, active compounds read low 0.964 | locus YJL154C, strain vps35, active compounds read low 0.996 | locus YJL164C, strain tpk1, active compounds read low 0.99 | locus YJL166W, strain qcr8, active compounds read low 0.997 | [4] 0.975 | locus YKL160W, strain elf1, active compounds read low 0.981 | locus YKR026C, strain gcn3, active compounds read low 0.968 | locus YKR091W, strain srl3, active compounds read low 0.978 | locus YLL001W, strain dnm1, active compounds read low 0.999 | locus YLL026W, active compounds read low 0.961 | locus YLL041C, strain sdh2, active compounds read low 0.987 | locus YLR027C, strain aat2, active compounds read low 0.985 | [5] 0.987 | locus YLR221C, strain rsa3, active compounds read low 1 | locus YLR258W, strain gsy2, active compounds read low 0.988 | locus YLR262C, strain YPT6 (second series), active compounds read low 0.996 | locus YLR320W, strain mms22, active compounds read low 1.01 | locus YLR342W, strain FKS1, active compounds read low 0.983 | locus YLR357W, strain rsc2, active compounds read low 0.987 | locus YLR370C, strain arc18, active compounds read low 0.994 | locus YLR384C, strain iki3, active compounds read low 0.976 | locus YML120C, strain ndi1, active compounds read low 0.974 | locus YMR058W, strain fet3, active compounds read low 0.984 | locus YMR125W, strain sto1, active compounds read low 0.967 | locus YMR129W, active compounds read low 0.973 | locus YMR205C, strain PFK2, active compounds read low 0.964 | locus YMR231W, strain pep5, active compounds read low 0.979 | locus YNL071W, strain lat1, active compounds read low 1 | [6] 0.976 | locus YNL209W, strain ssb2, active compounds read low 0.971 | locus YNL248C, strain rpa49, active compounds read low 0.985 | locus YNL322C, strain KRE1 (second series), active compounds read low 0.93 | locus YNR049C, strain mso1, active compounds read low 0.985 | locus YOR001W, strain rrp6, active compounds read low 1 | locus YOR070C, strain gyp1, active compounds read low 0.978 | locus YOR080W, strain dia2, active compounds read low 0.98 | locus YOR083W, strain WHI5, active compounds read low 0.935 | locus YOR106W, strain vam3, active compounds read low 0.953 | [7] 1.01 | locus YOR265W, strain rbl2, active compounds read low 0.979 | locus YOR270C, strain vph1, active compounds read low 1.02 | locus YOR290C, strain snf2, active compounds read low 0.98 | locus YPL051W, strain arl3, active compounds read low 0.984 | locus YPL078C, strain atp4, active compounds read low 0.984 | locus YPL106C, strain sse1, active compounds read low 0.973 | locus YPL240C, strain hsp82, active compounds read low 0.968 | [8] 1

CC(/C=C/c1ccccc1)=N/OC(=O)c1ccccc1Cl
active: [5] 0.734 | [8] 0.806
inactive: locus YAR019C, strain CDC15, active compounds read low 0.967 | locus YBL105C, strain PKC1, active compounds read low 0.97 | locus YBR135W, strain CKS1, active compounds read low 0.974 | locus YBR136W, strain MEC1, active compounds read low 0.969 | locus YBR160W, strain CDC28, active compounds read low 0.97 | locus YDL017W, strain CDC7, active compounds read low 0.976 | locus YDL028C, strain MPS1, active compounds read low 0.981 | locus YDL101C, strain DUN1, active compounds read low 0.976 | locus YDL108W, strain KIN28, active compounds read low 0.982 | locus YDL132W, strain cdc53, active compounds read low 0.978 | locus YDL214C, strain PRR2, active compounds read low 0.902 | locus YDR052C, strain DBF4, active compounds read low 0.981 | locus YDR054C, strain cdc34, active compounds read low 0.96 | locus YDR226W, strain ADK1, active compounds read low 0.979 | locus YDR477W, strain SNF1, active compounds read low 0.911 | locus YER123W, strain YCK3, active compounds read low 0.876 | locus YER133W, strain GLC7, active compounds read low 0.917 | locus YFL009W, strain cdc4, active compounds read low 0.974 | locus YFL029C, strain CAK1, active compounds read low 0.969 | locus YFR003C, strain YPI1, active compounds read low 0.97 | locus YFR019W, strain FAB1, active compounds read low 0.936 | locus YFR028C, strain CDC14, active compounds read low 0.969 | locus YGR040W, strain KSS1, active compounds read low 0.887 | locus YGR052W, strain FMP48, active compounds read low 0.949 | locus YGR092W, strain DBF2, active compounds read low 0.874 | [1] 0.899 | [2] 0.888 | locus YHR082C, strain KSP1, active compounds read low 0.96 | locus YHR205W, strain SCH9, active compounds read low 0.864 | locus YIL147C, strain SLN1, active compounds read low 0.974 | [3] 0.903 | locus YJL128C, strain PBS2, active compounds read low 0.955 | locus YJL157C, strain FAR1, active compounds read low 0.879 | locus YJR016C, strain ILV3, active compounds read low 0.978 | locus YJR066W, strain TOR1 (second series), active compounds read low 0.795 | [4] 0.963 | locus YKL048C, strain ELM1, active compounds read low 0.936 | locus YKL067W, strain YNK1, active compounds read low 0.907 | locus YKL101W, strain HSL1, active compounds read low 0.902 | locus YKL193C, strain SDS22, active compounds read low 0.974 | locus YKL203C, strain TOR2, active compounds read low 0.954 | locus YLR133W, strain CKI1, active compounds read low 0.896 | locus YLR403W, strain SFP1, active compounds read low 0.86 | locus YML070W, strain DAK1, active compounds read low 0.849 | locus YMR001C, strain CDC5, active compounds read low 0.97 | locus YMR205C, strain PFK2 (second series), active compounds read low 0.917 | locus YMR277W, strain FCP1, active compounds read low 0.966 | locus YNL006W, strain LST8, active compounds read low 0.984 | locus YNL020C, strain ARK1, active compounds read low 0.905 | locus YNL161W, strain CBK1, active compounds read low 0.968 | [6] 0.903 | locus YNL207W, strain RIO2, active compounds read low 0.965 | locus YNL222W, strain SSU72, active compounds read low 0.984 | locus YNL307C, strain MCK1 (second series), active compounds read low 0.899 | locus YOL078W, strain AVO1, active compounds read low 0.975 | locus YOL136C, strain PFK27, active compounds read low 0.849 | locus YOR061W, strain CKA2, active compounds read low 0.9 | locus YOR119C, strain RIO1, active compounds read low 0.961 | [7] 0.84 | locus YOR329C, strain SCD5, active compounds read low 0.974 | locus YPL031C, strain PHO85, active compounds read low 0.909 | locus YPL153C, strain RAD53, active compounds read low 0.896 | locus YPL204W, strain HRR25, active compounds read low 0.897 | locus YPL209C, strain IPL1, active compounds read low 0.966 | locus YPR025C, strain CCL1, active compounds read low 0.977 | locus YPR106W, strain ISR1, active compounds read low 0.964 | locus YPR111W, strain DBF20, active compounds read low 0.961 | strain NNK1, active compounds read low 0.963 | strain TSCII, active compounds read low 0.961
